The panel holds about 83,000 compounds, 20% with a hit somewhere; the sample as a whole holds those more often.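 Treatment: one concentration, 48 hours, 96-well format. Scoring: percent growth, with anything below 10 considered active.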 Values without a mark were called inactive. Activity calls are given as the source filed them.
Legend:
Assay in all cases: NCI-60 one-dose screen, 48 h (100 = growth as untreated, 0 = no growth, -100 = all killed)
Conditions in all cases: 10 µM unless noted
DU-145 prostate = system: DU-145 prostate
K-562 leukemia = system: K-562 leukemia
MALME-3M melanoma = system: MALME-3M melanoma
MDA-MB-231 breast = system: MDA-MB-231 breast
RXF 393 renal = system: RXF 393 renal
SF-268 CNS = system: SF-268 CNS
SF-295 CNS = system: SF-295 CNS
SF-539 CNS = system: SF-539 CNS
UACC-257 melanoma = system: UACC-257 melanoma
M14 melanoma = system: M14 melanoma

Compound | growth (DU-145 prostate) | growth (K-562 leukemia) | growth (MALME-3M melanoma) | growth (MDA-MB-231 breast) | growth (RXF 393 renal) | growth (SF-268 CNS) | growth (SF-295 CNS) | growth (SF-539 CNS) | growth (UACC-257 melanoma) | growth (M14 melanoma)
O=C1Nc2ccccc2C12C=C(c1ccccc1)Nc1c2c(-c2ccccc2)nn1-c1ccccc1 (stereo not given) | 83.4% | 37.5% | 98.5% | 85.6% | 5.5% (active) | 58.5% | 42.1% | 86.4% | 88.7% | 58.2%
O=C1C(=O)c2c(nc3ccc(C(F)(F)F)cn23)-c2ccccc21 | -96.3% (active) | -41.9% (active) | -97.3% (active) | -22.7% (active) | -94.8% (active) | -78.7% (active) | -96.5% (active) | -97.4% (active) | -97.1% (active) | -79.5% (active)
COC1=CC=CC2(OC)C3(O)CCCc4cccc(c43)N3C(=O)COC132 (stereo not given) | 106% | 92.5% | 92.9% | 98.5% | 104% | 98.4% | 106% | 98% | 101% | 99.1%
S=C(Nc1ccccc1)c1ccccn1 | 120% | 99.7% | 114% | 102% | 128% | 105% | 114% | 91.1% | 31.3% | 90.6%
OCCNc1nc(NCCO)nc(Nc2ccc(C3=NN(c4cc(Cl)cc(Cl)c4)C(c4ccccc4)C3)cc2)n1 (stereo not given) | 45.8% | 18.4% | 59.2% | 42.1% | 11% | 50.8% | 10% | 38% | 91.2% | 46.2%
COc1ccc(C(=O)c2cc(OC)c(OC)c(OC)c2)cc1OC(=O)C(Cl)(Cl)Cl | 7.06% (active) | 7.85% (active) | 74.8% | 28.7% | 29.9% | 34.7% | 8.77% (active) | -7.13% (active) | 56% | -4.45% (active)
CC(=O)OCC1OC(OC2C(COC(C)=O)OC(OCCC[S-])C(OC(C)=O)C2OC(C)=O)C(OC(C)=O)C(OC(C)=O)C1OC(C)=O.[Au+].c1ccc(CN2[CH-]N(Cc3ccccc3)C(c3ccccc3)=C2c2ccccc2)cc1 (stereo not given) | 26.1% | 4.75% (active) | -8.9% (active) | -34.7% (active) | 25.7% | 40.1% | 7.32% (active) | 35.6% | 12.5% | 25%
C(=C\c1cn(-c2ccccc2)nc1-c1ccccc1)/c1nnc(-c2c[nH]c3ccccc23)o1 | 27% | 61.5% | 7.81% (active) | 9.62% (active) | 53.5% | 40.9% | 29.8% | 59.2% | 107% | 45.5%
O=C(Nc1ccc2ncnc(Nc3cccc(C(F)(F)F)c3)c2c1)c1cccs1 | 39.6% | 26.3% | 106% | 54.3% | 66.2% | 51.4% | 44% | 87.7% | 103% | 49.5%
COC(=O)c1ccc2c(c1)NC(=O)[C@@H]1CCCN21 | 106% | 96.7% | 105% | 97.3% | 106% | 94.7% | 100% | 93.8% | 98.3% | 102%
CC[C@H](Nc1ncnc2nc[nH]c12)c1nc2cccc(CC(=O)c3ccc(C(=O)NO)cc3)c2c(=O)n1-c1ccccc1 | 101% | 85.9% | 56.2% | 99.9% | 83.5% | 83% | 97.9% | 78.5% | 53.5% | 92.5%
Nc1n[nH]c2cccc(C#Cc3cccc(NC(=O)c4cc(N5CCOCC5)cc(C(F)(F)F)c4)c3)c12 | 64.6% | 4.32% (active) | -18.1% (active) | 30% | 38.7% | 55.8% | 69.1% | 24.6% | 45.1% | 19.2%
O=C(O)c1ccc(-n2cc(/C=N/Nc3ccc(Cl)cc3Cl)c(-c3ccccc3)n2)cc1 | 93.6% | 87.8% | 92.3% | 81.7% | 97.9% | 81.8% | 74.7% | 82% | 116% | 88.1%
O=c1[nH]nc(-c2ccc(Br)cc2)c2sc(NC(=S)Nc3ccc(Cl)cc3)nc12 | 110% | 98.6% | 94.2% | 92.4% | 111% | 100% | 96.8% | 103% | 113% | 95.3%
Cc1nccc2c3ccc(OCc4cn(-c5ccc(Br)cc5)nn4)cc3n(CC(C)C)c12 | 76% | 14.8% | 51.1% | 46.9% | 46.1% | 68.4% | 40% | 61.4% | 27.3% | 42.6%
Cc1ccc(-c2nc(C#N)c(S(=O)(=O)N(C)CCO)o2)cc1 | 90.2% | 25% | 60.1% | 81.4% | 107% | 72.6% | 104% | 43% | 77.9% | 61.7%
CC1(C)[C@@H](O)CC[C@]2(C)[C@H]3CC[C@@H]4[C@H]5[C@H](c6cn(-c7ccccc7)nn6)CC[C@]5(CO)CC[C@@]4(C)[C@]3(C)CC[C@@H]12 | 95.4% | 79.2% | 104% | 84.3% | 65.3% | 76.7% | 86.5% | 92.6% | 83.6% | 90.5%
N#Cc1c(-c2ccc(F)cc2)nc(N/N=C/c2cccc(O)c2)nc1N1CCOCC1 | 65.9% | 67.5% | 100% | 96.8% | 53.9% | 88.3% | 98.9% | 78.4% | 88.8% | 85.6%
Nc1ccc(C2=NN(C(=O)c3cc(-c4ccc(Cl)cc4)nc4ccccc34)C(c3ccccc3)C2)cc1 (stereo not given) | 33.2% | 15.6% | 52.5% | 61.2% | -3.58% (active) | 57.3% | 13.1% | 14.9% | 55.3% | 16.9%
C=CCn1c(CN2CCN(c3cc4c(cc3F)c(=O)c(C(=O)O)cn4C3CC3)CC2)n[nH]c1=S | 103% | 89.6% | 85.4% | 116% | 115% | 97.5% | 101% | 98.8% | 105% | 107%
CC[C@]12C=CCN3CC[C@@]4(c5ccc(OC)cc5N(C)[C@H]4[C@@](O)(C(=O)OC)[C@@H]1OC(=O)CCC(=O)O[C@H]1CC[C@H]4[C@@H]5CC[C@H]6CC(=O)CC[C@]6(C)[C@H]5CC[C@]14C)[C@@H]32 | 43.7% | 8.73% (active) | 42.5% | 34.6% | 25.9% | 46.2% | 7.7% (active) | 47.3% | 26.9% | 26%
CCC[S@@](=O)c1ccc2nc(NC(=O)OC)[nH]c2c1 | 107% | 40.9% | 89.2% | 83.3% | 95.2% | 96.1% | 88% | 90.8% | 57% | 73.2%
Cc1ccc2nc3nc4ccc[nH]c4cc3c2c1 | 108% | 111% | 101% | 70.3% | 99.6% | 94.1% | 113% | 83.5% | 119% | 110%
COc1ccc2nc3nc4ccc[nH]c4cc3c2c1 | 88.3% | 99.6% | 90% | 98% | 101% | 84.5% | 112% | 94% | 115% | 101%
CC1CCCN(CCCCCOc2ccc3oc4ccccc4c(=O)c3c2)C1 (stereo not given) | 85.1% | 17.3% | 4.45% (active) | 67.8% | 60.8% | 72.5% | 72.9% | 77.2% | -18.8% (active) | 5.02% (active)
COC(=O)c1ccc2c(c1)n(Cc1ccc3ccccc3c1)c[n+]2Cc1ccc2ccccc2c1 | 72.5% | 20.6% | -4.4% (active) | 28.5% | 69.3% | 40.9% | 58.7% | 65.7% | 42% | 14.1%

Reference: PubChem BioAssay (NCI)
